Bioassay records deposited in PubChem by National Center for Advancing Translational Sciences (NCATS).
Sm TGR inh = inhibitors of Schistosoma mansoni thioredoxin glutathione reductase | Q962Y6 | purified TGR, DTNB reduction, TNB absorbance 405 nm | Potency, µM (highest dose often 114 µM), for the others: at the top dose activity change, negative = inhibition, usual class: inhibitors | actives 3% (n = 360,000); note: potency is the fitted concentration of half-maximal effect; nearly all actives have a fitted effect of over 60% in size
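Kinetic colorimetric format: TGR-catalysed, NADPH-driven DTNB reduction monitored via TNB absorbance. Enzyme dispensed at 20 nM; compound exposure 15 min at room temperature before reaction start.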
Pf growth 96h = P. falciparum growth inhibition at 96 hour, primary screen for plastid delayed-death inhibitors; P. falciparum luciferase reporter growth, 96 h; Potency, µM (top dose mostly 28.7 µM), without a hit: at the highest dose activity change, negative = inhibition, most hits filed as inhibitors; actives 6.9% (n = 320,000); note: potency is the fitted concentration of half-maximal effect
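P. falciparum expressing integrated firefly luciferase, in erythrocytes at 2% hematocrit, 0.05% parasitemia, incubated with compounds 96 h at 37 C, 5% CO2. Growth inhibition read as loss of luminescence; two-generation exposure targets delayed-death apicoplast inhibitors.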
HCMV inh = human cytomegalovirus inhibition. HFF cells, HCMV-luciferase reporter, 72 h; hits give low values. activity change, negative = inhibition, % at 57.5 µM. actives 4.5% (n = 410,000); in the data active = activity change below about -60%; inconclusive = no clear call, values can overlap the other calls; inactive = above about -39%
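Inhibition of viral replication was scored as loss of reporter luminescence in HFFs infected with HCMV-luciferase (MOI 1 PFU/cell) for 72 h; compounds tested at 2 doses, normalized to buffer and Salinomycin controls.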
Pf growth 48h = inhibits P. falciparum growth in the first generation, 48 h | P. falciparum luciferase growth in erythrocytes, 48 h | Potency, µM (highest dose often 28.7 µM), for inactives: at the top dose activity change, negative = inhibition, hits mostly inhibitors | actives 5.9% (n = 310,000) | AID 504832; note: potency is the fitted concentration of half-maximal effect
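A one-generation exposure of luciferase-tagged malaria parasites in RPMI 1640/Albumax erythrocyte culture, 37 C and 5% CO2. Inhibition is inferred from decreased luminescence after adding detection reagent.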
FBPA Giardia inh = blocks Giardia fructose-bisphosphate aldolase activity | purified Giardia FBPA | Potency, µM (highest dose often 59.6 µM), for the others: at the highest dose activity, negative = inhibition, hits mostly inhibitors | actives 0.71% (n = 290,000); note: potency is the fitted concentration of half-maximal effect; nearly all actives have a fitted effect of over 55% in size
Target sequence (A8B2U2 whole entry, looked up): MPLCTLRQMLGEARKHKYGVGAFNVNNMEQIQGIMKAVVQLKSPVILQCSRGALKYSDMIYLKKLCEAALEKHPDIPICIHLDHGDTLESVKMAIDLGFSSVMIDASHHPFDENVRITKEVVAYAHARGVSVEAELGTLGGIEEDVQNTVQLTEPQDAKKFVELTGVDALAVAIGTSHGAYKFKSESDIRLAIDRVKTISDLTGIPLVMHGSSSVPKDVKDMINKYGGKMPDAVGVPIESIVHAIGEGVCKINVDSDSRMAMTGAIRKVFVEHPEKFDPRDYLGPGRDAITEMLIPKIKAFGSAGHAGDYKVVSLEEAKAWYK
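40 nM FBPA preincubated 10 min at RT with compound (up to 57.5 uM final), then substrate plus GAPDH/TPI/NAD/arsenate coupling and diaphorase/resazurin added. Fluorescence read after 20 min at RT, 525/598 nm.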
An asterisk follows results filed as active; ? = inconclusive; · = not tested or not shown; [ ] = another dose, or the depositor's remark. Rows were chosen to be rich in hits. Some 14% of all compounds tested hit in one or more screens of this group. Unless noted, calls come from the whole dose curve; as a rule, active = well fitted curve in the direction sought with a large enough effect; inconclusive = small, poorly fitted or top-dose-only effect, or another doubt; inactive = no such curve, though single readings can be large; an effect the other way counts as inactive or inconclusive. % is set by controls: 0 for no effect and ±100 for the full control effect.

SMILES | Sm TGR inh | Pf growth 96h | HCMV inh | Pf growth 48h | FBPA Giardia inh
CCOc1cccc(/C=C(/C#N)c2nc3ccccc3[nH]2)c1OCC(=O)O | 0.3% | ? | -101.3* | 4.4% | -12.3%
O=C(O)c1ccc2c3c(cccc13)C(=O)N(c1cccc3ccccc13)C2=O | -26.6% | 46.8% | -27.5 | -2.5% | 1.4%
CC(C)C[C@H](NC(=O)CNC(=O)[C@H](CCC(N)=O)NC(=O)[C@H](CC(C)C)NC(=O)[C@H](CC(C)C)NC(=O)[C@H](CCCNC(=N)N)NC(=O)[C@H](CCC(N)=O)NC(=O)[C@H](CC(C)C)NC(=O)[C@H](CCCNC(=N)N)NC(=O)[C@H](C)NC(=O)CNC(=O)[C@H](CCC(=O)O)NC(=O)[C@H](CCCNC(=N)N)NC(=O)[C@H](CC(C)C)NC(=O)[C@H](CCCNC(=N)N)NC(=O)[C@H](CO)NC(=O)[C@H](CC(C)C)NC(=O)[C@H](CCC(=O)O)NC(=O)[C@H](CO)NC(=O)[C@@H](NC(=O)[C@H](Cc1ccccc1)NC(=O)[C@@H](NC(=O)CNC(=O)[C@H](CC(=O)O)NC(=O)[C@H](CO)NC(=O)[C@@H](N)Cc1cnc[nH]1)[C@@H](C)O)[C@@H](C)O)C(=O)N[C@H](C(N)=O)C(C)C | · | · | · | · | 8.3%
CCOC(=O)c1cc(C#N)c(N2CCN(C(=O)c3cccc(C(F)(F)F)c3)CC2)nc1C(F)(F)F | -2.5% | ? | ? | 5.86µM* | 0.1%
COc1ccccc1N(O)C1CC(=O)N(c2ccc(F)cc2)C1=O (stereo unspecified) | 3.55µM* | 43.5% | 23.1 | 8.6% | -14.2%
CSC1=NSC2=NC(=O)/C(=C\c3coc4ccccc4c3=O)C(=N)N12 | -22.9% | -3.4% | 11.6 | -9.9% | 7.5%
CCC(=O)c1ccc(OCC(=O)NCCc2ccccn2)cc1 | 1.4% | -33.7% | 4.5 | 8.6% | 1.1%
O=C1COc2ccc(-c3csc(=Nc4ccc(OC(F)F)cc4)n3CC3CCCO3)cc2N1 (stereo unspecified) | -11.4% | ? | -93.6* | ? | -3.1%
CCN1C(=O)c2cccc3cccc1c23 | 11.2µM* | 10.4% | 69.4 | 9.7% | ?
COc1cccc(NC(=O)COC(=O)CCS(=O)(=O)c2ccc(C)cc2)c1 | 0.3% | 47.2% | 0.9 | 0.0% | -0.4%
CCn1c(=O)c2ccccc2n(CC(=O)NC2CCCCC2)c1=O | 0.9% | 121.0% | -24.8 | 1.4% | -0.4%
O=C1NC2(CCC3(CC2)OCCO3)NN1c1ccccc1 | -8.0% | 13.4% | -12.8 | 3.5% | 0.7%
CN1C2CCC1CC(OC(c1ccccc1)c1ccccc1N)C2 (stereo unspecified) | · | · | -4.2 | · | -2.6%
COCCNC(=O)c1c(N)n(CCC(C)C)c2nc3ccccc3nc12 | -23.1% | ? | -33.0 | · | ?
Cc1ccc(C(CNC(=O)C(=O)Nc2ccc3c(c2)OCCO3)N2CCN(C)CC2)cc1 (stereo unspecified) | -5.3% | -0.8% | -22.0 | 7.38µM* | ·
CC12CC(NC(=O)N1c1cccc(C(=O)N3CCN(c4ccccc4)CC3)c1)c1ccccc1O2 (stereo unspecified) | 0.0% | ? | ? | 8.28µM* | -0.5%
CCCCN(CCCC)CCNC(=O)c1ccc2nc(-c3ccccc3NC(C)=O)c(=O)[nH]c2c1 | 1.6% | 5.1% | 0.0 | 2.33µM* | -0.7%
COc1ccc(C(C)(NC(C)=O)c2nc(-c3cc(F)cc(F)c3)cs2)cc1 (stereo unspecified) | · | · | 48.3 | · | ·
CC(C)Cn1c(N)c(C(=O)NCC2CCCO2)c2nc3ccccc3nc21 (stereo unspecified) | -3.9% | ? | -20.0 | ? | ?
COc1ccc(OCCCc2c(C)n[nH]c2C)cc1 | -24.4% | 9.28µM* | -25.0 | · | -21.3%
CC(C)(C)c1cc(NCc2ccccn2)n2ncc(-c3ccc(Cl)cc3)c2n1 | 0.0% | ? | -15.0 | 3.29µM* | -2.6%
Cc1ccc(C2(c3noc(CN4CCC(c5ccncc5)CC4)n3)CCCC2)cc1 | 0.0% | 11.7µM* | ? | ? | 3.7%
Cc1ccc(NC(=S)N2CCC(N(C)CC3CCCO3)CC2)cc1C (stereo unspecified) | ? | 1.47µM* | -2.2 | 1.1% | 1.1%
O=C(c1cc(-c2ccncc2)nc2ccccc12)N1CCN(c2ccccc2O)CC1 | -23.2% | 4.65µM* | 6.3 | 11.7µM* | ·
COC(=O)/C=C\c1cc(O)ccc1O | · | · | · | · | -19.4%
SMILES | Sm TGR inh | Pf growth 96h | HCMV inh | Pf growth 48h | FBPA Giardia inh
COc1ccccc1CNC(=O)COc1cc2c(c3oc(=O)cc(C)c13)CCC(C)(C)O2 | 11.6% | 3.7µM* | -35.4 | ? | -18.9%
CC1CCCN(CCCNC(=O)C2CC(=O)N(c3ccc(F)c(Cl)c3)C2)C1 (stereo unspecified) | -27.4% | 7.8% | 33.3 | 14.7µM* | 4.6%
NC(=O)Oc1ccc(Cc2ccccc2)cc1 | · | -17.7% | · | -2.5% | ·
CCCc1nn2c(=O)cc(COC(=O)c3ccc(NC(=O)c4cccs4)cc3)nc2s1 | 1.8% | · | -96.5* | · | ·
CCOC(=O)C1=C(C)NC(C)=C(C(=O)OCC)C1C(=O)OCC(=O)NC(C)c1ccccc1 (stereo unspecified) | -0.4% | 13.1µM* | -5.5 | ? | ·
CCN(CC)S(=O)(=O)c1ccc(N2CCOCC2)c(NC(=O)Cc2ccccc2F)c1 | -0.6% | ? | 21.3 | ? | -0.2%
COc1ccc(NC(=S)NC(NC(=O)C(C)C)C(Cl)(Cl)Cl)c([N+](=O)[O-])c1 (stereo unspecified) | -8.6% | 50.4% | -7.8 | 2.62µM* | -10.0%
CCOC(=O)c1c(C)c(C)n(Cc2ccc(OC)c(OC)c2)c1C | 2.2% | ? | ? | 8.28µM* | -0.2%
O=C1[C@@H]2Cc3c([nH]c4ccccc34)C(c3ccccc3)N2C(=O)CN1C1CC1 (stereo partly specified) | -6.8% | ? | 106.2 | ? | -10.6%
Cc1cccc(OCC(=O)Oc2ccc(Cl)cc2)c1 | · | · | -8.5 | · | ·
O=C(NCc1ccccc1)C1Cc2c(-c3ccc4c(c3)OCO4)ccnc2O1 (stereo unspecified) | · | · | -66.8* | · | ·
Cn1c(SCC(=O)c2cc3ccccc3o2)nnc1-c1ccccc1 | ? | -6.8% | -60.2* | 2.5% | -0.2%
CCn1c(CN2CCCCC2)nc2cc(NC(=O)c3cc(OC)c(OC)c(OC)c3)ccc21 | 2.9% | · | -1.7 | · | ·
CCOc1cc(C2CC(=O)NC(SCC)=C2C#N)ccc1O (stereo unspecified) | -16.0% | -28.9% | -30.1 | · | -28.4%
N/C(=N\OC(=O)c1ccc(F)cc1)c1ccccc1 | 8.6% | 10.4µM* | 39.5 | 34.4% | 1.8%
CCCCN1C(=O)C(=O)N(CC(=O)c2ccc3c(c2)CCCC3)C1=O | 0.7% | 21.5% | 9.6 | 13.9% | ·
CC(=O)NC1[C@H](O)C[C@@](O)(C(=O)O)O[C@H]1[C@H](O)[C@H](O)CO (stereo partly specified) | · | -7.1% | · | -3.0% | ·
N#Cc1c(-c2ccncc2)cc(-c2ccc(F)cc2)nc1N | -15.1% | 3.4% | -20.0 | 1.7% | 0.1%
COc1ccc(CCNC(=S)NC2CCN(Cc3ccccc3)CC2)cc1 | -0.8% | ? | -71.8* | ? | ?
CC(C)CNC(=O)c1c(N)n(Cc2ccc3c(c2)OCO3)c2nc3ccccc3nc12 | 1.8% | · | -80.2* | 6.57µM* | ?
